PubChem BioAssay (Tox21)
Several values for one entry are separate records, joined by “and”; a condition that tells them apart may be missing. Equal values may be shown once. Activity calls are given as the source filed them. Where a call stands in place of a potency, no number is given. Calls come from the whole dose curve; as a rule, active = well fitted activation curve with a large enough effect in the signal ratio in the repeat runs (not every such curve was filed as active); inconclusive = weak or mixed curves, or effect the other way; inactive = no such curve, though single readings can be large or run the other way; the % refers to the signal ratio.
Potency is the fitted concentration of half-maximal effect.

Each molecule was assayed against Glucocorticoid receptor (Homo sapiens) (UniProt P04150) (assay: qHTS assay to identify small molecule agonists of the glucocorticoid receptor (GR) signaling pathway (AID 720691)). Details: GR-bla HeLa, beta-lactamase reporter ratio, 18 h; series mostly up to 62.4 µM; activation: at the top concentration.
Chain of Glucocorticoid receptor (Homo sapiens) (P04150 whole entry, looked up): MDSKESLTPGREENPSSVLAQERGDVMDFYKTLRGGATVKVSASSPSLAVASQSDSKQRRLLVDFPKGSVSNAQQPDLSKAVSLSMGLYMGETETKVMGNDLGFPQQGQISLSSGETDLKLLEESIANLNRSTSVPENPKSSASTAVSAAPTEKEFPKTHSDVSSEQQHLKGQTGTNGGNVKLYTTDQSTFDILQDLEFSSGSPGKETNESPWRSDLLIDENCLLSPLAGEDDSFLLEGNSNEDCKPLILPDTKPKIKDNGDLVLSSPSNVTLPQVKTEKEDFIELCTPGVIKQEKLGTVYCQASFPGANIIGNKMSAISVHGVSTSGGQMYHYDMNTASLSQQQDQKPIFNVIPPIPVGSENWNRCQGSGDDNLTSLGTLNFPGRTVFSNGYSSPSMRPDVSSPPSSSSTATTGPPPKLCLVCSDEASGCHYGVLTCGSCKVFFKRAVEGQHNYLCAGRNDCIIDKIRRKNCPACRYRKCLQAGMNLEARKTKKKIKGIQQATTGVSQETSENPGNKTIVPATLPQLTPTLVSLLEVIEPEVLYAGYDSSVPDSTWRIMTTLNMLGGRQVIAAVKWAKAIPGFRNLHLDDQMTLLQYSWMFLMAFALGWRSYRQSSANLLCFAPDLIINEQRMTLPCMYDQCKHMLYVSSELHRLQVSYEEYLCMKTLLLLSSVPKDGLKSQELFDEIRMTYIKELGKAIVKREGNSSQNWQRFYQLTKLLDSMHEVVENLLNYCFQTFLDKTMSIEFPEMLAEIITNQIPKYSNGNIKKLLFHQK
From the text: U.S. Tox21 Program National Center for Advancing Translational Sciences [NCATS] NIH Chemical Genomics Center [NCGC] U.S. Environmental Protection Agency [EPA] National Institutes of Environmental Health Sciences [NIEHS] National Toxicology Program [NTP] U.S. Food and Drug Administration [FDA] Tox21 Assay Overview: The Glucocorticoid receptor (GR) is one of the members of the nuclear receptor family of ligand-dependent transcription factors. GR plays a critical role in carbohydrate, protein and lipid metabolisms and programmed cell death. CellSensor GR-bla HeLa cell line (Invitrogen) contains a beta-lactamase reporter gene under the control of the glucocorticoid response element stably integrated into HeLa cells, a cervical cancer cell line that expresses glucocorticoid receptor. The activation of the reporter gene under culture conditions can be detected by fluorescence intensity. This cell line has been used to screen the Tox21 10K compound library and to identify the compounds that activate the GR signaling.
Tox21 Assay Protocol Summary: The GR-bla HeLa cells were dispensed at 1500 cells/6 ul/well in 1536-well black wall/clear bottom plates using a Multidrop Combi (ThermoFisher Scientific, Waltham, MA) dispenser. After the assay plates were incubated at a 37 C/5% CO2 incubator for 4 hours, 23 nL of compounds dissolved in DMSO, positive controls or DMSO only was transferred to the assay plate by a pintool station (Kalypsys, San Diego, CA). The plates were incubated at 37 C for 18 hours. After 1 uL of LiveBLAzerTM B/G FRET substrate was added using a Flying Reagent Dispenser (Aurora Discovery, San Diego, CA), the plates were incubated at room temperature for 2 hours, and fluorescence intensity was measured by an Envision plate reader (PerkinElmer, Shelton, CT).
`C=C1C[C@H]2[C@@H]3C=C(C)C4=CC(=O)CC[C@]4(C)[C@H]3CC[C@]2(C)[C@@]1(OC(C)=O)C(C)=O` was tested, and the Potency was 120 nM [inconclusive] (active) and 14.1 nM (active). In the case of `c1ccc2ncccc2c1`, the Potency is reported as “inactive”. With `CCC/C=C/C=O` the Potency was “inactive”. For `O=C1CCc2ccccc2O1`, the Potency was “inactive”. For `NCCOCCO`, the Potency was “inactive”. `Clc1ccc(Sc2cc(Cl)c(Cl)cc2Cl)cc1` was tested, and the Potency was “inactive”. For `c1ccc2c(c1)ccc1ncccc12`, the Potency was “inactive”. In the case of `C=CCCCCCCCCCC`, the Potency is reported as “inactive”. `c1ccc2c(c1)[nH]c1ccccc12` was tested, and the Potency was “inactive”. `NC[C@H](O)c1ccc(O)c(O)c1` was tested, and the Potency was “inactive”. With `CC1(C)O[C@@H]2C[C@H]3[C@@H]4C[C@H](F)C5=CC(=O)C=C[C@]5(C)[C@@]4(F)[C@@H](O)C[C@]3(C)[C@]2(C(=O)CO)O1` the Potency was 3.8 nM (active) and 1.2 nM (active). In the case of `CCCCCCC(C)O` (stereo not given), the Potency is reported as “inactive”. With `CC(C)[N+](C)(CCOC(=O)C1c2ccccc2Oc2ccccc21)C(C)C` the Potency was “inactive”. For `CC(C)(Oc1ccc(Cl)cc1)C(=O)O`, the Potency was “inactive”. For `CC1(C)C(C=C(Cl)Cl)C1C(=O)OCc1cccc(Oc2ccccc2)c1` (stereo not given), the Potency was “inactive”. In the case of `CCC(Cc1c(I)cc(I)c(N)c1I)C(=O)O` (stereo not given), the Potency is reported as “inactive”. With `CC(=O)O[C@]1(C(C)=O)CC[C@H]2[C@@H]3C=C(C)C4=CC(=O)CC[C@]4(C)[C@H]3CC[C@@]21C` the Potency was 51.2 nM (active) and 61.6 nM (active). With `Cc1ccc(S(=O)(=O)NCl)cc1` the Potency was “inactive”. With `COC(=O)c1ccc(C)cc1` the Potency was “inactive”. `CN1CCOCC1` was tested, and the Potency was “inactive”. For `C=CC(C)(O)CCC=C(C)C` (stereo not given), the Potency was “inactive”. For `Nc1ccc2c(c1)C(=O)c1ccccc1C2=O`, the Potency was “inactive”. `O=C(O)c1ccc(O)cc1` was tested, and the Potency was “inactive”. `O=S1(=O)CCCO1` was tested, and the Potency was “inactive”. `O=C(CCCN1CCC(O)(c2ccc(Cl)cc2)CC1)c1ccc(F)cc1` was tested, and the Potency was “inactive”. For `CC(C)(C)c1cccc(C(C)(C)C)c1O`, the Potency was “inactive”. `Cc1ccc(N)c([N+](=O)[O-])c1` was tested, and the Potency was “inactive”. `CCC(=O)O[C@H]1[C@H](O[C@@H]2[C@@H](C)[C@H](O[C@H]3C[C@@](C)(OC)[C@@H](O)[C@H](C)O3)[C@@H](C)C(=O)O[C@H](CC)[C@@](C)(O)[C@H](O)[C@@H](C)C(=O)[C@H](C)C[C@@]2(C)O)O[C@H](C)C[C@@H]1N(C)C` was tested, and the “activation” value was -3.6% (inactive). `C=C[Si](OCCOC)(OCCOC)OCCOC` was tested, and the Potency was “inactive”. With `Nc1cc(Cl)c(N)c(Cl)c1` the Potency was “inactive”. With `COc1ccc(-c2coc3cc(O)cc(O)c3c2=O)cc1` the Potency was “inactive”. In the case of `CC(=O)[C@@]1(O)CC[C@H]2[C@@H]3C[C@H](C)C4=CC(=O)C=C[C@]4(C)[C@@]3(F)[C@@H](O)C[C@@]21C`, the Potency is reported as 12.9 nM [inconclusive] (active) and 3.5 nM (active). In the case of `Nc1ccc2c(O)cc(S(=O)(=O)O)cc2c1`, the “activation” value is reported as 2.96% (inactive). For `COc1ccc2nc(N)sc2c1`, the Potency was “inactive”. For `COc1ccc(C(=O)c2ccccc2O)c(O)c1`, the Potency was “inactive”. For `CCCCCCCCCCC(CO)CCCCCCCC` (stereo not given), the Potency was “inactive”. For `c1ccc2c(c1)ccc1cc3c(ccc4ccccc43)cc12`, the Potency was “inactive”. With `C1CN(SSN2CCOCC2)CCO1` the Potency was “inactive”. `OCCNCCO` was tested, and the Potency was “inactive”. For `Cc1ccc(C)c(O)c1`, the Potency was “inactive”.
